Structures are written as SMILES. The panel holds about 79,000 compounds, 15% with a hit somewhere; the sample as a whole holds those more often. Values without a mark were called inactive. Activity calls are given as the source filed them. Rule as the data show it: active = growth inhibition above about 70%; inactive = the rest. Where a SMILES comes first, the peptide text is derived from it. The star is where a group is joined. Trt = c1ccc(C(c2ccccc2)(c2ccccc2)*)cc1; Cbz = O=C(OCc1ccccc1)*

The nature of the assay: NCI Yeast Anticancer Drug Screen. Data for the rad50 strain (AID 155).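 Also: 0% = growth of vehicle-only cultures of the same strain.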 The settings on record: S. cerevisiae rad50 strain growth inhibition; at 50.0 µM; hits give high values. An outline of the steps: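 Cells are treated with compound, grown, and their growth is then scored against vehicle-only cultures of the same repair-deficient yeast strain.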
On to `N=C(N)SCCC(=O)O`, for which the growth inhibition was -29.4%. The value for `COC(=O)C(CO)NC(=O)C(CSC(c1ccccc1)(c1ccccc1)c1ccccc1)NC(=O)OCc1ccccc1` (stereo unspecified) (Cbz-Cys(Trt)-Ser-OMe; configuration not given here) was 76.2% (active).

Regarding `CC1(C)N=C(N)N=C(N)N1c1cccc(OCCCOc2ccc([N+](=O)[O-])cc2)c1`, the growth inhibition is -31.9%. With `CCN(CC)CCN(CC)CC(=O)Nc1ccccc1Cl` the figure was -14.9%; with `O=c1[nH]c(N2CCN(c3ccccc3)CC2)nc2cc3ccccc3cc12`, 2.55%; with `c1ccc(-c2cnc(C3CCCCC3)o2)cc1`, 28%. The value for `C[N+](C)(C)C=Nc1cccc2c1CCCC2` was 2.6%; that for `COc1ncnc2c(NC3OC(CO)C(O)C3O)ncnc12` (stereo unspecified) was 7.2%. The value for `Cn1c2cc(Cl)c(Cl)cc2nc2cc3c(cc21)c(Cl)c(=O)c1cc2cc(Cl)c(Cl)cc2cc13` was 31.8%; that for `CN1C=C([N+](=O)[O-])C(N2CCOCC2)C1N1CCOCC1` (stereo unspecified) was 3.1%.

Take `O=C1NCC(c2ccccc2)(C2CC2)O1` (stereo unspecified): the growth inhibition was 7.85%. With `CCOC(=O)c1noc(Oc2ccc(Cl)cc2Cl)n1` the figure was -13.9%; with `CCCN(CCC)C(=S)S`, 43.1%; with `CSc1ncnc2c1ccn2C1OC(COP(=O)(O)O)C(O)C1O` (stereo unspecified), 21.8%.

With `O=C(O)c1c(Br)c(Br)c(Br)c(Br)c1C(=O)Nc1ccc([N+](=O)[O-])cc1`, the growth inhibition was -14.6%.

On to `Cc1ccc(N2C(=O)CSC2=S)cc1F`, for which the growth inhibition is 1.55%.

The values above are taken from PubChem BioAssay (NCI).
